# Results as given in the supplement of paper PMC7801607.
# Tests used:
# CHO = assay: % viability of CHO cells (MTT); higher = less toxic; conditions: 48 h
# Summary of the method: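 CHO cells were plated at 10^6 cells/well in 200 µL and allowed to attach overnight. Fresh medium with compound at 2 or 20 µM then replaced the old medium for 48 h. Percent viability, relative to untreated cells, came from a colorimetric tetrazolium (MTT) readout.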
# HepG2-A16-CD81 = assay: % inhibition of HepG2 viability (CellTiter-Glo); higher = more toxic; conditions: 5 µM
# [1] = tested on: Plasmodium falciparum NF54 stage IV/V gametocytes; assay: % inhibition of gametocyte viability (PrestoBlue); higher = more inhibition; conditions: 48 h
# Summary of the method: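 In a single run, percent inhibition of gametocyte viability was calculated relative to vehicle and kill controls. The wells held 100 µL of Stage IV/V NF54 gametocytes at 2% gametocytaemia and 5% haematocrit, with compound at 1 or 5 µM. Plates stood at 37 °C in hypoxic conditions for 48 h. After that, 10 µL PrestoBlue was added for 2 h, and 70 µL of supernatant was transferred for fluorescence reading at 612 nm.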
# [2] = tested on: Plasmodium falciparum NF54 asexual blood stage; assay: % inhibition of asexual blood stage proliferation (pLDH); higher = more inhibition; conditions: 72 h
# Summary of the method: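 Percent inhibition of asexual proliferation, normalised to controls, was determined in a screen repeated on two separate occasions. Plasmodium falciparum NF54 ring-stage cultures (1% haematocrit, 2% parasitaemia) received compound at 2 or 20 µM and were incubated for 72 h at 37 °C under 4% CO2, 3% O2 and 93% N2. A colorimetric parasite lactate dehydrogenase readout at 620 nm gave survival.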
# [3] = tested on: Plasmodium falciparum NF54 stage IV/V gametocytes; assay: % inhibition of gametocyte viability (ATP bioluminescence); higher = more inhibition; conditions: 24 h
# Summary of the method: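 Enriched stage IV/V NF54 gametocytes were exposed to compound at 1 or 5 µM for 24 h at 37 °C in 96-well plates. Percent inhibition of gametocyte viability was derived from a bioluminescent ATP readout, normalised to controls within a single run.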
# [4] = tested on: Plasmodium falciparum NF54 stage IV/V gametocytes; assay: % inhibition of gametocyte viability (luciferase reporter); higher = more inhibition; conditions: 48 h
# Summary of the method: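 Stage IV/V gametocytes of the NF54-Pfs16-GFP-Luc line (2% gametocytaemia, 2% haematocrit) were exposed to compound at 1 or 5 µM. Incubation was 48 h at 37 °C, stationary and hypoxic. Luminescence was read on 30 µL lysate plus 30 µL Promega luciferin substrate on a GloMax-Multi+ reader with 10 s integration. Percent inhibition was normalised to DMSO and kill controls from a single run.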
# [5] = tested on: Plasmodium berghei ANKA liver stage in HepG2-A16-CD81; assay: % inhibition of liver stage parasite viability (luciferase); higher = more inhibition; conditions: 5 µM; 48 h
# Procedure: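 Single-concentration screen of the MMV Pandemic Response Box. P. falciparum NF54 asexual blood stages: pLDH assay, 72 h at 37 °C, 2 and 20 µM, n=2. Stage IV/V gametocytes (NF54): luciferase reporter (NF54-Pfs16-GFP-Luc, 48 h), ATP bioluminescence (24 h) and PrestoBlue (48 h) at 1 and 5 µM, n=1. P. berghei liver stage (luciferase in HepG2-A16-CD81, 48 h post infection) at 5 µM, n=4. All normalised to DMSO and kill controls as % inhibition.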
# 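Wherever % inhibition of HepG2 viability (CellTiter-Glo) is given: HepG2-A16-CD81 hepatoma cells plated as in the liver-stage assay but without sporozoites, with DMSO wells as negative and 25 µM puromycin as positive control.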
Compound,% viability of CHO cells (CHO; 2 µM) [%],% viability of CHO cells (CHO; 20 µM) [%],% inhibition of HepG2 viability (HepG2-A16-CD81) [%],% inhibition of gametocyte viability ([1]; 1 µM) [%],% inhibition of gametocyte viability ([1]; 5 µM) [%],% inhibition of asexual blood stage proliferation ([2]; 2 µM) [%],% inhibition of asexual blood stage proliferation ([2]; 20 µM) [%],% inhibition of gametocyte viability ([3]; 1 µM) [%],% inhibition of gametocyte viability ([3]; 5 µM) [%],% inhibition of gametocyte viability ([4]; 1 µM) [%],% inhibition of gametocyte viability ([4]; 5 µM) [%],% inhibition of liver stage parasite viability [5] [%]
NC1C2CC3CC(C2)CC1C3 (stereo not given),78.9,70.3,-1.51,21.5,18.1,76.1,43.4,6.86,5.87,9.54,9.98,9.47
CCOC(=O)/C=C/[C@H](C[C@@H]1CCNC1=O)NC(=O)[C@H](CC)n1cccc(NC(=O)c2cc(C)on2)c1=O,89,79.7,0.129,12,12.7,43.3,49.5,< 0,< 0,6.73,10.7,9.24
Cc1ncc([N+](=O)[O-])n1CC(O)CN1CCOCC1 (stereo not given),106,55.4,-2.47,< 0,< 0,30.7,75.1,< 0,< 0,0.715,1.52,25.3
Cc1c(CN(C)C(=O)/C=C/c2cnc3c(c2)C(C)(C)C(=O)N3)oc2ccccc12,105,87.2,9.28,< 0,9.55,13.1,78.8,< 0,< 0,< 0,15.2,11.2
CCCCCCC1c2ccc(O)cc2Oc2cc(O)ccc21,80.1,49.3,11.4,5.99,< 0,-7.32,12.9,4.64,15.4,< 0,< 0,42.4
NNC(=O)c1ccncc1,94.3,96.5,8.54,< 0,4.24,40.1,71.2,< 0,< 0,17.1,< 0,22.9
N#CCN1C(=O)COc2cc(F)c(N3C(=O)c4ccccc4C3=O)cc21,91.1,99.3,-3.69,3.4,2.45,8.98,14.8,< 0,< 0,< 0,14.5,14.6
Cc1cc(CCOc2c(C)cc(-c3nnn(C)n3)cc2C)on1,100,105,-1.96,26.4,21.8,12.7,31,< 0,< 0,4.37,32.2,33.8
CCc1nc(N)nc(N)c1C#CC(C)c1cc(OC)cc(-c2ccncc2)c1 (stereo not given),89.5,52.5,20.8,< 0,9.41,51.1,94,< 0,< 0,< 0,< 0,70.2
CC(N)C(=O)NC(CCCCN)C(=O)NC(CCCNC(=N)N)C(=O)NC(Cc1c[nH]cn1)C(=O)NC(Cc1c[nH]cn1)C(=O)NCC(=O)NC(Cc1ccc(O)cc1)C(=O)NC(CCCCN)C(=O)NC(CCCNC(=N)N)C(=O)NC(CCCCN)C(=O)NC(Cc1ccccc1)C(=O)NC(Cc1c[nH]cn1)C(N)=O (stereo not given),105,102,-0.769,< 0,14.3,10.1,17.2,< 0,< 0,< 0,< 0,26.4
